# Assay outcomes deposited in PubChem BioAssay by several laboratories.
# esBAF inh = Bmi1 luciferase reporter increase in mESCs, primary screen, esBAF inhibitor project, mouse ES cells, Bmi1 luciferase knock-in, single point | 24 h; 100% = twice the neutral-well signal | reporter increase, % at 12.5 µM | actives 2% (n = 350,000) | AID 602393, 2012; in the data active = activation above about 40%;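 note: a rise in the Bmi1 reporter signal indicates esBAF inhibition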
# Wnt act = Wnt/beta-catenin pathway activators, primary screen, cell-based, plate reader, single point; Wnt/beta-catenin reporter cell assay, activator; activation, % at 9.35 µM; actives 1.2% (n = 300,000); in the data active = activation above about 30%, passing the limit was not always enough
# ssDAF12 agonist = S. stercoralis DAF-12 nuclear receptor activators, primary screen, cell-based, luminescence, HEK293, GRIP1 co-expression, lit1-tk-luc. Nuclear hormone receptor DAF-12 (Strongyloides stercoralis). HEK293 ssDAF-12/GRIP1 lit1-tk-luc reporter; % of 3 µM dafachronic acid response. activation, % at 6.8 µM. actives 1% (n = 370,000). AID 652126, 2013;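 active = activation above the mean over all tested compounds plus 3 SD, cut at about 0.9% in these data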
# hcDAF12 agonist = H. contortus DAF-12 nuclear receptor activators, primary screen, cell-based, luminescence, HEK293, lit1-tk-luc reporter; activation, % at 6.8 µM; actives 1.4% (n = 370,000); HEK293 hcDAF-12 lit1-tk-luc reporter; 0% DMSO, 100% Δ7-dafachronic acid; AID 652067, 2013;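 active = activation above the mean of all tested compounds plus 3 SD, cut at about 5.5% in these data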
# hgDAF-12 ag = H. glycines DAF-12 receptor agonists, primary screen, cell-based, luminescence, HEK293, GAL4 fusion, UAS-luciferase; activation, % at 6.8 µM; AID 687014, 2013; HEK293 GAL4-hgDAF12 UAS-luciferase reporter, agonist luminescence; normalized to butyrate control; actives 1.8% (n = 370,000);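 active = activation above a cutoff set at the mean of all screened compounds plus 3 SD, cut at about 10% in these data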
# DAX1 inh = DAX1 (NR0B1) inhibitors on StAR promoter, primary screen, cell-based, luminescence, SF-1 (NR5A1), full-length DAX-1. actives 1.1% (n = 370,000). AID 652010, 2013. HEK293T StAR-luciferase reporter, SF-1/DAX-1 repression relief. inhibition, % at 6.8 µM;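 active = inhibition above the mean over all tested compounds plus 3 SD, cut at about 3.6% in these data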;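 note: higher inhibition means more luminescence from relief of DAX-1 repression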
# Hits are given with their value; n = inactive; u = inconclusive; x = no result shown. Shown are actives, neighbours in structure and some others; about 4.2% of the full set was active somewhere.
SMILES,esBAF inh,Wnt act,ssDAF12 agonist,hcDAF12 agonist,hgDAF-12 ag,DAX1 inh
CCC(C)[C@H](NC(=O)N1CC(=O)Nc2ccccc21)C(=O)N[C@@H](Cc1c[nH]c2ccccc12)C(=O)O (stereo partly specified),n,n,n,5.9,n,n
COC(=O)CSc1nc2nc(-c3cccs3)cc(C(F)(F)F)c2c(=O)[nH]1,n,n,n,n,n,n
C[C@H](CO)N1C[C@H](C)[C@H](CN(C)CC2CC2)OCCCC[C@H](C)Oc2ccc(NC(=O)Nc3ccccc3)cc2C1=O,n,x,x,x,x,x
Cc1cccc(C2c3[nH]c4ccccc4c3CCN2Cc2ccc(C)s2)n1 (stereo unspecified),x,n,1.0,6.4,n,n
Cc1ccc(C(=O)N/C(N)=N/c2nc3ccccc3o2)cc1,43,x,n,n,n,n
O=C(O)c1ccc(Nc2nc(-c3cccnc3)cs2)cc1,u,n,n,n,n,n
O=C1/C(=C/c2ccccc2[N+](=O)[O-])COc2ccccc21,56,n,n,n,n,n
O=C1C(c2ccccc2)=NCCN1C(c1ccc(F)cc1)c1nc2ccccc2[nH]1 (stereo unspecified),n,n,n,6.1,n,n
CCNC(=O)C[C@@H]1CC[C@H]2[C@@H](COc3ccc(NC(=O)C4CCOCC4)cc3C(=O)N2C)O1,n,x,x,x,x,x
O=C(/C=C/Nc1ccc(Br)cc1F)c1ccccc1,x,n,n,n,n,n
COc1cc(/C=N/N=C2/NC(=O)C(CC(=O)O)S2)ccc1OCc1ccc(Cl)cc1 (stereo unspecified),x,x,n,n,11.6,n
Cc1cccc(-c2nnn3c2nc(NCCc2ccc(S(N)(=O)=O)cc2)c2ccccc23)c1,x,n,n,n,n,n
O=C(NCC1CCCO1)c1ccc2[nH]c3c(c2c1)CCCC3 (stereo unspecified),44.5,n,n,n,n,n
Cc1cccnc1NC(=S)NCCc1ccccc1,u,39.6,n,n,11.5,n
Cc1cccc(NC(=O)Nc2ccc3c(c2)C(=O)N(C)[C@@H]2CC[C@H](CC(=O)O)O[C@H]2CO3)c1,n,x,x,x,x,x
C[C@H]1CN([C@@H](C)CO)C(=O)c2cccc(NC(=O)Nc3cccc4ccccc34)c2O[C@H]1CN(C)C(=O)Nc1ccc2c(c1)OCO2,n,x,x,x,x,x
S=c1nc2ccccc2c2nc(-c3ccccc3Br)[nH]n12,n,n,n,n,n,n
COCC1CCCCN1C(=O)c1ccc(OC2CCN(Cc3ccccn3)CC2)cc1 (stereo unspecified),n,n,n,n,n,n
COCCNc1nc2c(-c3cccc(C(F)(F)F)c3)nnn2c2ccccc12,n,n,1.3,6.5,n,n
CCC1CCCCN1C(=O)c1ccc(OC2CCN(Cc3ccccn3)CC2)cc1 (stereo unspecified),n,n,n,n,11,n
CC(=O)c1ccc(Nc2nc(N3CCOCC3)nc(N3CCOCC3)n2)cc1,44.0,n,n,n,n,n
Cc1ccc(C(=O)Nc2ccc(N3CCN(C)CC3)cc2)cc1,n,n,1.3,n,n,n
COc1cc(O)cc2occ(-c3ccc(O)cc3)c(=O)c12,n,n,n,n,n,n
O=C(NC1CCC1)[C@@H]1[C@@H](CO)[C@@H]2Cn3c(cccc3=O)[C@H]1N2Cc1cc(F)ccc1F,n,x,x,x,x,x
CCOC(=O)C1(Cc2cccc(Cl)c2)CCCN(C(=O)CCOC)C1 (stereo unspecified),n,n,n,n,n,n
SMILES,esBAF inh,Wnt act,ssDAF12 agonist,hcDAF12 agonist,hgDAF-12 ag,DAX1 inh
C/[N+]([O-])=C/c1c(OCc2ccccc2)ccc2ccccc12,u,n,n,n,n,n
CN(CCC#N)C(=O)COC(=O)c1c2c(nc3ccccc13)/C(=C\c1ccco1)CC2,56,n,n,n,n,n
CC(=O)Nc1ccccc1OCc1nnc(-c2ccc(Cl)cc2)o1,66,n,n,n,n,n
COc1ccc(-c2nc(-c3ccc(Br)o3)no2)cc1OC,n,n,n,n,n,n
O=C(Nc1ccc2ncccc2c1)c1cccc(Br)c1,u,33,n,n,n,n
COc1ccccc1N1CC(C(=O)Nc2nc(C)cs2)CC1=O (stereo unspecified),n,n,n,n,n,n
COc1ccc(S(=O)(=O)N(C)C[C@H]2OCCCC[C@H](C)Oc3ccc(NC(=O)NC4CCCCC4)cc3C(=O)N([C@H](C)CO)C[C@H]2C)cc1,n,x,x,x,x,x
O=S(=O)(Nc1nc2ccccc2nc1NCC1CCCO1)c1ccccc1 (stereo unspecified),x,n,n,n,n,n
Cc1cc(NCCCn2ccnc2)n2nc(C)c(-c3ccccc3)c2n1,47,n,n,n,n,n
CN(C)CC(=O)Nc1ccc2c(c1)[C@@H]1C[C@@H](CC(=O)N3CCOCC3)O[C@H](CO)[C@@H]1O2,n,x,x,x,x,x
COc1ccc(CNc2ccc3c(c2)ncn3-c2ccccc2OC)cc1,n,x,n,n,n,n
C[C@@H]1CN([C@H](C)CO)C(=O)Cc2cc(NC(=O)Cn3cnnn3)ccc2O[C@H]1CN(C)Cc1ccc2c(c1)OCO2,n,x,x,x,x,x
O=C(CSc1nnc(-c2ccccc2F)o1)N1CCCC1,n,n,n,n,n,n
Cc1ccc(NC(=O)c2ccc3c(c2)OCCO3)cc1C,n,n,n,n,n,n
CSCCC(NC(=O)OC(C)(C)C)C(=O)Oc1ccc2c(=O)c(-c3ccc4c(c3)OCCO4)coc2c1 (stereo unspecified),n,37,n,5.7,11,n
COc1ccc2c(c1OC)C(=O)N(c1ccc(C)cc1)C2,n,44,n,n,12,n
Cc1sc2ncnc(N/N=C/c3cccc(O)c3)c2c1C,x,x,n,5.6,n,n
COc1ccc(NC(=O)N(C)C[C@H]2Oc3c(NC(=O)Nc4ccc(C(F)(F)F)cc4)cccc3C(=O)N([C@@H](C)CO)C[C@H]2C)cc1,n,x,x,x,x,x
O=C(c1ccccc1-c1nc(-c2ccccc2)no1)N1CCCC1,57,n,n,n,n,n
CCCCn1c(N)c(N(CC(C)C)C(=O)c2cc(Cl)nc3ccccc23)c(=O)[nH]c1=O,x,n,1.1,n,n,n
CC1CCC(NC(=O)c2ccc(S(C)(=O)=O)cc2)CC1 (stereo unspecified),n,n,6.4,n,n,n
CNc1ccccc1C(=O)OCC(=O)c1ccc(F)cc1,x,n,n,n,n,n
COc1ccc(-c2ccc(-c3noc(C)n3)c(OC)n2)cc1,u,x,n,n,n,n
